Results reported in PubChem BioAssay AID686979 (National Center for Advancing Translational Sciences (NCATS), 2013).
In all, about 420,000 compounds went through this assay and about 50,000 (12%) were called active. A call without a number means that no potency is given here. About 26% were inconclusive and are not listed. Calls follow the shape of the dose curve; as a rule, active = well fitted inhibition curve with a large enough effect; inconclusive = small, poorly fitted or top-dose-only effect; inactive = flat fitted curve, though single readings scatter. Many of the other results were omitted from the sample, so actives are more common in it than they were. Where a SMILES comes first, the peptide text is derived from it. The star is where a group is joined. Bz = O=C(c1ccccc1)*

Assay: qHTS for Inhibitors of human tyrosyl-DNA phosphodiesterase 1 (TDP1): qHTS in cells in presence of CPT; also: nearly all actives have a fitted effect of over 55% in size
Settings: chicken DT40 Tdp1-/-;hTDP1 cells + 20 nM CPT, ATP luminescence, 48 h; series mostly up to 46.2 µM
Outline: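 Chicken DT40 Tdp1-/- cells stably complemented with human TDP1 were seeded at 400 cells/well in medium containing 20 nM camptothecin, exposed to pin-transferred compounds, and grown at 37 °C for at least 48 hr. Viability was read as ATP luminescence.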
Potency is read from the fitted curve at half-maximal effect.

SMILES	Potency
Cc1nc(SCC(=O)Nc2ccc(C(=O)O)cc2)n[nH]1	inactive
CCSCc1nc(N)nc(NCCc2ccccc2)n1	inactive
COc1ccc(C2CC(=O)Nc3c2c(=O)nc2c(C)cccn32)cc1OC (stereo not drawn)	inactive
Cc1cc2cc(CNC(=O)c3ccc(S(=O)(=O)N4CCOCC4)cc3)ccc2[nH]1	inactive
CCOC(=O)C1CCCN(S(=O)(=O)c2ccc3c(c2)C(C)(C)C(=O)N3C)C1 (stereo not drawn)	inactive
O=C(c1ccc2c(c1)N(Cc1ccccc1)C(=O)c1ccccc1S2(=O)=O)N1CCCC1	11.6 µM (active)
Cc1ccccc1OCC(=O)NCC(=O)OCC(=O)c1ccc2ccccc2c1	inactive
CC(C)Cc1nnc(NC(=O)CCNC(=O)c2ccccc2Cl)s1	inactive
O=C(NC1(C(F)(F)F)NC(=O)N(Cc2cccnc2)C1=O)c1ccccc1Cl (stereo not drawn)	inactive
O=C(N[C@@H](Cc1ccccc1)C(=O)OCc1ccccc1)c1nc[nH]c1C(=O)NC1CCNCC1	inactive
COc1cc(-c2nnc(NC(=O)CS(=O)(=O)c3ccc(Cl)cc3)o2)cc(OC)c1OC	inactive
Cc1cccn2c(=O)c3cc(C#N)c(=NC(=O)c4cccnc4)n(CC4CCCO4)c3nc12 (stereo not drawn)	inactive
Cc1nc2ccccc2cc1OCc1ccc(F)cc1	11.6 µM (active)
O=C(C[n+]1cc(Br)cc2ccccc21)c1ccc(F)cc1	14.1 µM (active)
COc1ccc(N2CCN(C(=O)c3c(C)oc4nc(C)nc(N5CCCC5)c34)CC2)cc1	inactive
O=C(COC(=O)c1n[nH]c2ccccc12)NCc1ccccc1	inactive
Clc1ccc(-n2nnnc2-c2cnc(-c3ccccn3)nc2-c2cccs2)cc1	6.51 µM (active)
CCOC(=O)C1=C(O)/C(=C/c2ccc(OCC(=O)Nc3ccc(C)cc3)cc2)N=C1C	inactive
CCCCCC(=O)Nc1ccc(C(=O)N/N=C/c2ccc([N+](=O)[O-])cc2)cc1	inactive
Cc1ccc(O/C=C2\OC(=O)c3ccccc32)cc1	inactive
O=C1CC(c2ccccc2)C(c2ccccc2)=NN1 (stereo not drawn)	inactive
O=C(NC(Cc1ccccc1)C(=O)N1CCCC1C(=O)O)c1ccccc1 (stereo not drawn) (Bz-Phe-Pro-OH; configuration not given here)	inactive
Cc1ccccc1NC(=O)Cc1nnc(SCC(=O)N2CCN(c3ccccc3)CC2)n1C	inactive

SMILES	Potency
CNN/C(N=Cc1ccc([N+](=O)[O-])s1)=N\S(=O)(=O)c1cc(C)c(Cl)cc1SCc1ccccc1	1.16 µM (active)
Fc1ccc(CNc2nc3ccccc3n3nnnc23)cc1	inactive
CC(=O)NCCn1c(SCC(=O)Nc2ccc(C)cc2)nc2ccccc2c1=O	inactive
COc1ccccc1NC(=O)COC(=O)COc1ccccc1F	inactive
CC(C)CC(=O)N/C(N)=N/c1nc2ccccc2s1	23.1 µM (active)
CC(=O)c1ccc(S(=O)(=O)N2CCC(Oc3ccc(-n4cnnn4)cc3)CC2)cc1	inactive
O=c1[nH]snc1-c1c(Cl)cccc1Cl	inactive
O=C(Nc1ccc2c(c1)OCCO2)c1cnccn1	inactive
Cc1ccccc1N1CC(C(=O)Nc2nnc(SCCC3OCCO3)s2)CC1=O (stereo not drawn)	inactive
CCOc1ccc(NC(=O)c2ccc(NC(=O)COC(=O)c3ccc(NC(=O)CC#N)cc3)cc2)cc1	inactive
[O-][n+]1ccc(OCc2ccccc2)cc1	inactive
COc1cc(SC)ccc1C(=O)NNC(=O)C1COc2ccccc2O1 (stereo not drawn)	inactive
COc1ccc(NC(=O)c2ccc(C#CC(C)(C)O)cc2)cc1	inactive
Cc1ccc2nc(N(CCN(C)C)C(=O)C3=COCCO3)sc2c1	inactive
Cc1cc(C)c(C(=O)CSc2nc(C)cc(=O)[nH]2)c(C)c1	inactive
CO[C@@H]1CN(C)C(=O)c2cc(NC(=O)C3CC3)ccc2OC[C@H](C)N(C(=O)CN2CCOCC2)C[C@@H]1C	inactive
COc1ccc(CC(=O)NC2CCSc3ccccc32)cc1OC (stereo not drawn)	inactive
Cc1cc(Cl)nc(NC(=O)Nc2cccc(Cl)c2)n1	inactive
CC1CCN(C(=O)CCc2nnc3ccc(NCc4ccco4)nn23)CC1	inactive
CCn1c(NC(=O)c2ccccc2)c(-c2cccs2)c(=O)c2ccccc21	20.6 µM (active)
CC(=O)c1cccc(NC(=O)C2CCCN2S(=O)(=O)c2cccc3nsnc23)c1 (stereo not drawn)	inactive
CN1CCC(=NNC(=O)c2ccc(N(Cc3ccc(Cl)cc3)S(C)(=O)=O)cc2)CC1	inactive
COc1cccc(CNC(=O)c2ccc3c(Cl)c4c(nc3c2)CCCC4)c1	inactive

SMILES	Potency
CCc1nc2cccnc2n1-c1ccc(C(=O)O)cc1	inactive
NC(=O)COc1ccccc1C(=O)NC12CC3CC(CC(C3)C1)C2	inactive
CCNC(=S)NNC(=O)C1CCN(Cc2ccccc2)CC1	inactive
CCN(CC)c1ccc(NC(=O)c2ccc(=O)[nH]c2)cc1S(=O)(=O)Nc1ccc(OC)cc1	29.1 µM (active)
COc1ccc(-c2c3c(=O)n(C)c(=O)n(C)c3cn2-c2cccc(OC)c2)cc1	29.1 µM (active)
CCC(C)CN1C(=O)CN(S(C)(=O)=O)CC1(C)C(=O)Nc1ccc2c(c1)OCCO2 (stereo not drawn)	inactive
Cc1nn(Cc2ccccc2)c(C)c1C(=O)NCCN1C(=O)S/C(=C\c2ccc(F)cc2)C1=O	16.4 µM (active)
Cc1ccc(CC2CC(=O)N(c3nc(C)cc(C)n3)C2=O)cc1 (stereo not drawn)	inactive
CCOc1ccc(S(=O)(=O)NCCC(=O)N2CCCCCCC2)cc1	inactive
CC(C)[C@@H](C(=O)O)N(Cc1cccc(CN([C@H](C(=O)O)C(C)C)S(C)(=O)=O)c1)S(C)(=O)=O	inactive
O=C(Nc1ccccc1Cl)Nn1cnnc1	inactive
CCOC(=O)c1cn(CC)c2cc(F)c(F)cc2c1=O	inactive
CCCc1nc2ccccc2c(C(=O)OCc2nnc(-c3cc(OC)c(OC)c(OC)c3)o2)c1CC	16.4 µM (active)
CCOC(=O)c1ccc(NC(=S)Nc2cc(C)cc(C)n2)cc1	inactive
C[N+](C)(C)CCNC(=O)c1c[nH]c2ccccc12	inactive
O=C(NNS(=O)(=O)c1ccc(Cl)cc1)C1CCN(Cc2ccccc2)CC1	inactive
CCN(CC)N=Nc1cccc(NC(C)=O)c1	11.6 µM (active)
O=C(CSc1ccsc1[N+](=O)[O-])N1CCCCC1	inactive
Cc1ccc(Cl)cc1NC(=O)CN1CCN(S(=O)(=O)N2CCOCC2)CC1	inactive
O=C(O)c1ccc(Cn2cnc3c(=S)nc[nH]c32)cc1	inactive
CC1(C(=O)NS(=O)(=O)Cc2cccc(Cl)c2)CCN1C(=O)Cc1ccccc1 (stereo not drawn)	inactive
Fc1ccc2[nH]c3c(N4CCSCC4)ncnc3c2c1	11.6 µM (active)
